In the library only some 10% were active in any assay of this set; here they are far more common.
GLS inhibitor: inhibitors of human glutaminase (GLS) | AID 624170 | GLS enzymatic activity, qHTS titration | Potency, µM (top dose mostly 45.5 µM), inactives show top-dose activity change, negative = inhibition, hits mostly inhibitors | 410,000 tested, 0.21% active | O94925; also: % is scaled to controls: 0 for no effect and ±100 for the full control effect
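Human kidney-isoform GLS in 45 mM KH2PO4 pH 8.2, 0.02% Tween-20, with compound, started with 1mM L-Glutamine (added stock). Glutamate oxidase/HRP/Amplex red coupled fluorescence read at start and after 30 min at RT.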
G9a inh: blocks human histone lysine methyltransferase G9a | Q96KQ7 | G9a H3K9 monomethylation, AlphaScreen, 2 h | Potency, µM (highest dose often 102 µM), without a hit: top-dose activity, negative = inhibition, usual class: inhibitors | 350,000 tested, 8.8% active | AID 504332; also: % is scaled to controls: 0 for no effect and ±100 for the full control effect; nearly all actives have a fitted effect of over 75% in size
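Enzyme 20 nM + cpd, 15 min RT; add b-H3K9 pep 500 nM / SAM 20 uM; 2 h RT; anti-H3K9me1 Ab 0.5 ug/mL + SA donor / anti-rabbit acceptor beads 20 ug/mL each, 10 min; AlphaScreen read.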
HP1b binding inh: inhibitors of HP1-beta chromodomain binding to methylated histone tails; AlphaScreen HP1-beta / biotin-H3K9me3 peptide binding; P83916; 390,000 tested, 0.56% active; Potency, µM (series often up to 114 µM), inactives show at the highest dose activity change, negative = inhibition, actives largely listed as inhibitors; also: nearly all actives have a fitted effect of over 70% in size
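HP1-beta protein (50 nM final) preincubated 30 min at room temperature with biotinylated H3(1-18)K9me3 peptide (50 nM) in PBS pH 7.4, 0.01% Tween-20, then compound added for 30 min. AlphaScreen streptavidin donor/nickel chelate acceptor beads (10 ug/mL final), 30 min dark, luminescence read.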
L3MBTL1 inh: L3MBTL1 (human) inhibition; AlphaScreen L3MBTL1–H3K9me1 peptide binding; 230,000 tested, 0.66% active; Potency, µM (titrated, usually from 57.1 µM), without a hit: top-dose activity, negative = inhibition, usual class: inhibitors; Q9Y468; also: % is scaled to controls: 0 for no effect and ±100 for the full control effect; nearly all actives have a fitted effect of over 60% in size
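L3MBTL1 50 nM + b-AHA-H3(1-15)K9me1 75 nM, 30 min RT; compound added, 30 min RT; streptavidin donor/Ni-chelate acceptor beads 10 ug/mL each final, 30 min RT dark; AlphaScreen read.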
JMJD2A Tudor inh: inhibitors of human JMJD2A Tudor domain; O75164; AlphaScreen JMJD2A-Tudor / H3K4me3 peptide binding; Potency, µM (highest dose often 114 µM), for inactives: top-dose activity change, negative = inhibition, usual class: inhibitors; 390,000 tested, 4.4% active; AID 504339; also: % is scaled to controls: 0 for no effect and ±100 for the full control effect; nearly all actives have a fitted effect of over 50% in size
BAZ2B inh: blocks human BAZ2B. AlphaScreen BAZ2B-H3K14Ac peptide displacement. Q9UIF8. 360,000 tested, 4.4% active. Potency, µM (doses to about 114 µM), without a hit: top-dose activity change, negative = inhibition, usual class: inhibitors; also: % is scaled to controls: 0 for no effect and ±100 for the full control effect; nearly all actives have a fitted effect of over 60% in size
Target sequence (Q9UIF8 whole entry, looked up): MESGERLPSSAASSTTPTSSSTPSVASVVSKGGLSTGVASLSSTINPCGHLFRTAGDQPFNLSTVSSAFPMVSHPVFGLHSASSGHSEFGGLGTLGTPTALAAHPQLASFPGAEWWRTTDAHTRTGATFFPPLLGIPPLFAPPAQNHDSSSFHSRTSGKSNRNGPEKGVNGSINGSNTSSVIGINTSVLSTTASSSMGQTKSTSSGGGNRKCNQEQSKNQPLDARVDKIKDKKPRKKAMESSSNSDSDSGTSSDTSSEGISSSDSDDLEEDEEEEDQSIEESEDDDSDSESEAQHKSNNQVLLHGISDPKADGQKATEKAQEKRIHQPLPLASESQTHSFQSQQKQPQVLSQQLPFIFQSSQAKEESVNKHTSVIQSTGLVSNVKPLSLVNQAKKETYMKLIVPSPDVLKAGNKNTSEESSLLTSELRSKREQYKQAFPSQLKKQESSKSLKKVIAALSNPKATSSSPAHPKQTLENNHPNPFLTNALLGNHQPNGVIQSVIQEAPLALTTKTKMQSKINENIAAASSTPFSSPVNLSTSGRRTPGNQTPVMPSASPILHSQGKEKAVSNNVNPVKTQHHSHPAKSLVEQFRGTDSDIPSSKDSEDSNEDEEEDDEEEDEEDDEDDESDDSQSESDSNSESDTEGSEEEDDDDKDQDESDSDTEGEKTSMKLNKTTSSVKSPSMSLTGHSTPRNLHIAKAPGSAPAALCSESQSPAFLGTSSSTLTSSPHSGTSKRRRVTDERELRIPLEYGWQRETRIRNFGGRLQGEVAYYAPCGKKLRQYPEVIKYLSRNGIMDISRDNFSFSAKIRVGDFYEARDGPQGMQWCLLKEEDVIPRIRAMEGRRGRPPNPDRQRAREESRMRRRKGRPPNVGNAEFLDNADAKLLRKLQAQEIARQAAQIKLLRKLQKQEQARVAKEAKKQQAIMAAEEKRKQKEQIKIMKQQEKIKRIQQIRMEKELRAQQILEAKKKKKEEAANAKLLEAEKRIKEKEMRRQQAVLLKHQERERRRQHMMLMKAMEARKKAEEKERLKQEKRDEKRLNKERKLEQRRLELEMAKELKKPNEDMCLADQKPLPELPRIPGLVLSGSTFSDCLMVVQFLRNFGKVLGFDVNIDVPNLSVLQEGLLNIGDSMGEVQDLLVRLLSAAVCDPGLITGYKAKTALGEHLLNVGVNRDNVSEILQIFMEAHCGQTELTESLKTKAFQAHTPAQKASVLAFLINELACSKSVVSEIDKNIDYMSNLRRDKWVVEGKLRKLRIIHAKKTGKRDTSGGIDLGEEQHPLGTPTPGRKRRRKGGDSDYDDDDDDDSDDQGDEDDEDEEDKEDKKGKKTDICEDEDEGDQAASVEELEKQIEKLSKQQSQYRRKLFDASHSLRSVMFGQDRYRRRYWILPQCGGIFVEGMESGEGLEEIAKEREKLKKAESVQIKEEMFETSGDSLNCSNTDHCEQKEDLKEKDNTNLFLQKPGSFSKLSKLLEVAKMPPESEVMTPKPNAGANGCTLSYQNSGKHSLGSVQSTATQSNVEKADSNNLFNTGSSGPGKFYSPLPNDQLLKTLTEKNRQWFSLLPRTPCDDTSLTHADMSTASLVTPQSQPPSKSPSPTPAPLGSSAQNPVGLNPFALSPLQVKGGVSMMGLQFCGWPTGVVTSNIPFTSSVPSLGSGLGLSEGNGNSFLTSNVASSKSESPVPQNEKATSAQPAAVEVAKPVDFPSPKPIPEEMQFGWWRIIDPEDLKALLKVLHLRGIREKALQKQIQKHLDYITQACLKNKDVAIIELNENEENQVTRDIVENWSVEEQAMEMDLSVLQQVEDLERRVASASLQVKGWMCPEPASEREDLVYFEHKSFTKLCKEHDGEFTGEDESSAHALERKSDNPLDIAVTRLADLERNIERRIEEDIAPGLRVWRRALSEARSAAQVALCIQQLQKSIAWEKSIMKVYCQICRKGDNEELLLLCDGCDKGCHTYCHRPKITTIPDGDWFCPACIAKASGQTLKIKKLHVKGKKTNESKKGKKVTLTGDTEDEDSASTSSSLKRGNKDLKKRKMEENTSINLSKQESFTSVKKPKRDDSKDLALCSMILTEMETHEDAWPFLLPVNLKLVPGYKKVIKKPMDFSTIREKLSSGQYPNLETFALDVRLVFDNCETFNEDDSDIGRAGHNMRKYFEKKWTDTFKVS
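Complex of BAZ2B and biotin-H3K14Ac (50 nM apiece) forms over 30 min at RT, then faces library compounds up to 110 uM for another 30 min; AlphaScreen beads added, 20 min dark incubation, luminescence read.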
The depositor's hits bear a star; ? = inconclusive; · = no result given; [ ] = dose if it differs, or a comment. Calls follow the shape of the dose curve; as a rule, active = well fitted curve in the direction sought with a large enough effect; inconclusive = small, poorly fitted or top-dose-only effect, or another doubt; inactive = no such curve, though single readings can be large; an effect the other way counts as inactive or inconclusive. Potency is read from the fitted curve at half-maximal effect.

SMILES | GLS inhibitor | G9a inh | HP1b binding inh | L3MBTL1 inh | JMJD2A Tudor inh | BAZ2B inh
CCCN1C(=O)/C(=C\C=C2/Sc3ccccc3N2CCO)SC1=S | 0.0% | ? | 3.5% | -4.2% | -9.8% | -27.8%
COc1cc(OC)cc(C(=O)Nc2ccc3oc(-c4ccc(Cl)cc4)nc3c2)c1 | -11.9% | 17.6%[59 µM] | 32.9% | · | -11.4% | -0.2%
COc1cc(/C=C/C(=O)OCC(=O)NC2CC2)cc(S(=O)(=O)N2CCc3ccccc32)c1OC | -3.4% | 56.2µM* | -0.3% | -19.9% | -18.6% | -23.1%
Cc1cccc(NC(=O)c2sc3nc(-c4ccccc4)cn3c2C)c1C | 8.7% | 20.9%[59 µM] | 21.4%[57 µM] | · | -23.3% | -4.2%
Cc1ccc(NC2CCCN(C(=O)c3cccnc3)C2)cc1C (configuration not stated) | 8.8% | -1.1% | 19.9% | · | 3.0% | -16.5%
S=C(NCc1ccco1)Nc1ccccn1 | 0.2% | ? | 33.7% | -3.2%[11.4 µM] | -27.7% | ?
CCCCCCn1c(=O)[nH]c2nc3cc(N)c(C)cc3nc2c1=O | -1.0% | 3.55µM* | 5.2% | -5.0% | -20.7% | 3.5%
Cc1nnc(Nc2ccc(O)cc2)[nH]c1=O | 26.2% | 50.1µM* | 3.7% | ? | -10.6% | -25.6%
Cc1c(NC(=O)C(=O)/C=C(\O)c2ccc(Br)cc2)c(=O)n(-c2ccccc2)n1C | 20.5% | ? | -17.5% | -9.1% | 25.1µM* | ?
COCCn1c(=O)c(-c2ccc(OC)cc2)nc2cnc(OC)nc21 | · | -0.4%[12.7 µM] | · | · | · | ·
CCOc1ccc(N/C(C)=C/C(=O)c2ccc3c(c2)OCCO3)cc1 | 2.3% | · | -29.5% | -6.9% | ? | ?
COCc1cc(C)nc2c1C(=O)NC(c1ccc(F)cc1)N2Cc1ccccc1 (configuration not stated) | -5.5% | 14.1µM* | 3.7% | · | -14.6% | -8.2%
O=C(NCCc1ccccc1Cl)c1ccc(Cn2c(=O)c3cccn3c3cccnc32)cc1 | -3.7% | ? | 15.1% | · | ? | ?
CC(C)(C)c1cc[n+](/C(C(=S)NC2CC2)=C(/[O-])c2ccc(Cl)s2)cc1 | ? | 10µM* | -17.6% | · | -31.6% | -0.1%
C=C(C)C(=O)Nc1cccc(C2=NOC3(C2)C[C@@H](C(N)=O)N(C(=O)/C=C/CC)C3)c1 (some centres not stated) | -22.9% | ? | 10µM* | · | 10µM* | 7.08µM*
CCOCc1[nH]c(=S)[nH]c(=O)c1Cc1ccc(OC(C)C)cc1 | -5.1% | 50.1µM* | 6.4% | -14.0% | -32.6% | -24.7%
COc1cccc(CCNC(=O)c2cnc3sc(N4CCOCC4)nn3c2=O)c1 | 0.4% | 17.8%[59 µM] | 66.1% | · | 2.5% | 0.5%
NC(=O)C[n+]1cccc(C(=O)Nc2ccccc2)c1 | 5.1% | 50.1µM* | -4.7% | -5.2% | -7.9% | -30.2%
COc1ccc(-c2nn3c(-c4cc(-c5ccccc5)n[nH]4)nnc3s2)cc1 | · | · | 31.0%[57 µM] | · | -6.9%[57.1 µM] | ·
CN(C)c1ccc(-c2cncnc2NCCN2CCOCC2)cc1 | · | -1.5%[0.501 µM] | · | · | · | ·
Cc1ccc(CNC(=O)C2CCN(S(=O)(=O)c3c(C)noc3/C=C/c3ccccc3F)CC2)o1 | 1.6% | 6.8%[59 µM] | 15.2%[57 µM] | · | 0.6% | -1.5%
COC(=O)[C@@]1(Cc2ccc(OC)cc2)[C@H]2c3cc(C(=O)N(C)C)n(CCSCCO)c3C[C@H]2CN1C(=O)c1ccccc1 | 5.5% | 56.2µM* | 18.3% | -8.1% | -25.5% | ?
Cc1cccc(NC(=S)NCc2ccco2)c1C | 0.2% | ? | 8.3% | -5.7% | -20.5% | -30.1%
Fc1ccccc1Nc1nc2c(s1)CCc1ccccc1-2 | · | 6.31µM* | · | -8.0% | · | ?
Cc1nn(-c2ccccc2)c2sc(C(=O)Nc3cccc(Br)c3)cc12 | -2.5% | 4.3%[59 µM] | 59.0% | · | 15.9% | 5.5%
SMILES | GLS inhibitor | G9a inh | HP1b binding inh | L3MBTL1 inh | JMJD2A Tudor inh | BAZ2B inh
CC(CCc1ccccc1)NCc1cccc2ccccc12 (configuration not stated) | 8.6% | ? | -26.5% | -0.7% | 25.1µM* | 11.2%[0.457 µM]
CCOC(=O)c1c(C)[nH]c(C)c1C(=O)COC(=O)c1ccc(Cl)c(S(=O)(=O)NCc2ccccc2)c1 | -6.8% | ? | -36.3% | · | 56.2µM* | ?
Cc1cc(C)cc(NC(=O)c2c(C)oc3nc(C)nc(N4CCCC4)c23)c1 | 1.5% | -23.8%[59 µM] | 39.8% | · | -5.5% | 2.5%[57.1 µM]
CC(=O)Nc1ccc(N2C(=O)c3cccc4c(O)ccc(c34)C2=O)cc1 | 0.1% | ? | 16.3% | · | ? | 50.1µM*
CCN1/C(=C/c2sc(-c3ccccc3C)c[n+]2C)Sc2ccccc21 | -10.1% | 11.2µM* | -12.4% | · | ? | -22.2%
Cc1ccc(NC(=O)Cn2nc(C)c3nn(-c4ccc(Cl)cc4)c(C)c3c2=O)cc1F | -1.3% | 17.5%[59 µM] | 16.0%[57 µM] | · | -18.2% | 8.1%
C/C=C1\COC(C(=O)NCc2ccccn2)(C(F)(F)F)C=C1C=C(C)C (configuration not stated) | · | · | 16.0% | · | -14.5% | ·
CC(C)(C)c1ccc(C(=O)Nc2onc3c2CCCC3)cc1 | -2.0% | 2.1%[59 µM] | 39.2% | · | -18.1% | 1.3%
Cc1nn(-c2cccc(Cl)c2)c2nc(-c3cccnc3)cc(C(F)(F)F)c12 | 1.6% | -4.1%[59 µM] | 55.0% | · | 13.8% | 5.2%
Cc1nc2c(ccc3nc(NC(=O)c4ccc5c(c4)OCCO5)sc32)s1 | -29.9% | 28.2µM* | 30.5% | -4.6% | ? | -36.9%
CNc1ccc(Br)cc(C(=O)/C=C/c2cccc(OC)c2OC)c1=O | · | 8.91µM* | 17.6% | ? | 4.2% | 39.8µM*
CC1(C)CC(NC(=S)Nc2ccc(S(N)(=O)=O)cc2)CC(C)(C)N1 | -3.2% | 50.1µM* | 26.7% | 15.8% | -1.4% | -7.1%
Cc1ccc(-n2nc(C(=O)N(C)Cc3ccccc3)c3c4ccccc4n(C)c3c2=O)cc1 | 8.9% | -28.7%[59 µM] | 23.8% | · | -6.8% | 5.2%
CS/C(Nc1cc(Cl)ccc1Cl)=C(/C#N)C(=O)c1ccco1 | -12.4% | 14.1µM* | -17.7% | -7.8% | ? | 56.2µM*
O=C1OC(c2ccc(Cl)cc2)=C/C1=C/c1cccnc1 | 4.9% | 56.2µM* | 7.8% | · | -11.1% | -20.9%
N#CCCN1CCN(S(=O)(=O)c2ccc(S(=O)(=O)N3CCCCCC3)cc2)CC1 | 2.3% | -12.9%[59 µM] | 39.3% | 7.6% | 0.0% | 7.9%
COc1ccc(-c2n[nH]c(=S)n2-c2cc(OC)ccc2OC)cc1 | -17.9% | 2.82µM* | -11.1% | · | 10µM* | -15.6%
CCN(C(=O)CSc1nc2ccccc2n1CC(=O)NCc1ccc(OC)cc1)c1ccccc1 | -1.7% | -7.8%[59 µM] | 14.6% | · | -19.9% | -36.9%
CCOC(=O)Cc1csc(SCn2nnc3ccccc3c2=O)n1 | -4.7% | 44.7µM* | 52.8% | -0.9% | 1.4% | 29.4%

Assay outcomes (PubChem BioAssay)
